Values joined by “and” are separate entries in the source; they are usually repeats but may differ in a detail not shown here. Identical values can stand only once. Active and inactive are the calls of the source.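 Rule for the calls, unless noted: active = compounds whose cell count with miR-34 switched on is under 0.7 times the count with it off; inactive = the rest.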
Experiments:
[1] = Wnt pathway potentiators raising nuclear beta-catenin – imaging, WNT3A-conditioned medium, mouse C2C12, NPC library, primary screen (AID 1117326; in the data active = nuclear beta-catenin stimulation mostly above about 4.2%, no sharp cut-off; inactive = mostly below about 10%); conditions: stronger effect = higher value
[2] = stimulators of insulin release from INS-1E, primary screen, cell-based, 5 mM glucose, NPC library (AID 1117329;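 active = compound raises insulin release from rat beta cells at 5 mM glucose, no numeric limit stated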); conditions: rat INS-1E insulin secretion, at 10 µM, stronger effect = higher value
[3] = growth inhibition of GSK3B-pretreated HCT116 cells – cell-based, CellTiter-Glo, 0.2 to 20 µM (AID 1117336;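 active = compounds lowering colon cancer cell viability after pretreatment blocking the GSK3B kinase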); conditions: HCT116 viability after GSK3B inhibitor, at 20 µM, stronger effect = higher value
[4] = inhibition of endothelial tube formation, primary screen, imaging, VEGF stimulated, CD31 staining, tube area, NPC library (AID 1117340;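 active = compound that reduces growth-factor-driven endothelial tube area in a mixed cell culture, no cutoff stated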); conditions: VEGF-stimulated ADSC/ECFC co-culture, at 10 µM, stronger effect = higher value
[5] = GLP1 release stimulators, primary, NCI-H716, NPC library (AID 1117341;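 active = compound raises GLP1 secretion from the human gut endocrine cells, with no numeric limit stated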); conditions: NCI-H716 cells, at 10 µM, stronger effect = higher value
[6] = HCT116 colon cancer cell growth inhibition, primary screen, CellTiter-Glo luminescence, NPC library (AID 1117342;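 active = compounds that lower survival of HCT116 colon cancer cells in the luminescence readout, no numeric limit stated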); conditions: at 20 µM (top of the series)
[7] = reduced SW480 viability measured with CellTiter-Glo, NPC library, primary (AID 1117343;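 active = compounds that lower viability of the colon cancer cells in the luminescence readout, with no numeric limit stated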); conditions: CellTiter-Glo luminescence; at 20 µM (top of the series) unless noted
[8] = NPC library primary testing for decreased DLD-1 cell viability via CellTiter-Glo (AID 1117346;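 active = compounds that lower survival of DLD-1 colon cancer cells in the luminescence readout, no cutoff given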); conditions: DLD-1 viability, CellTiter-Glo luminescence; at 20 µM (top of the series)
[9] = EMT-state selective cytotoxicity in co-culture – imaging, PC-3E GFP, TEM4-18 mCherry, primary screen (AID 1345086;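 active = compounds killing one labelled cell type while sparing the other, by normalised counts and ratio limits, not self-fluorescent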;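 for all read-outs here: cells exposed to compound for 72 h before imaging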;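 for red/green cell ratio (normalised): normalised mesenchymal count divided by normalised epithelial count so high means epithelial killing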); conditions: PC-3E GFP / TEM4-18 mCherry co-culture, imaging cell counts, at 1 µM; for red/green cell ratio (normalised): actives lie on both sides, counts scaled to control wells, 1 = unselective
[10] = viability loss with induced miR-34 in A549 – imaging, A549 dox-inducible miR-34, nuclei and caspase counts, primary screen (AID 1347080); conditions: A549 miR-34 inducible, Hoechst nuclei count, 48 h
[11] = target: NAD(+) hydrolase SARM1 (Homo sapiens) (UniProt Q6SZW1); assay: blocking NAD cleavage by SARM1 SAM-TIR – cell lysate, NAD-Glo luminescence (AID 1508614;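 active = compound whose remaining NAD level is above about 45 nM, limit read from the data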;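 note: higher remaining NAD means stronger inhibition of SARM1 NADase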); conditions: SAM-TIR HEK293T lysate NADase, at 1 µM, stronger effect = higher value
Sequence of NAD(+) hydrolase SARM1 (Homo sapiens) (Q6SZW1 whole entry, looked up): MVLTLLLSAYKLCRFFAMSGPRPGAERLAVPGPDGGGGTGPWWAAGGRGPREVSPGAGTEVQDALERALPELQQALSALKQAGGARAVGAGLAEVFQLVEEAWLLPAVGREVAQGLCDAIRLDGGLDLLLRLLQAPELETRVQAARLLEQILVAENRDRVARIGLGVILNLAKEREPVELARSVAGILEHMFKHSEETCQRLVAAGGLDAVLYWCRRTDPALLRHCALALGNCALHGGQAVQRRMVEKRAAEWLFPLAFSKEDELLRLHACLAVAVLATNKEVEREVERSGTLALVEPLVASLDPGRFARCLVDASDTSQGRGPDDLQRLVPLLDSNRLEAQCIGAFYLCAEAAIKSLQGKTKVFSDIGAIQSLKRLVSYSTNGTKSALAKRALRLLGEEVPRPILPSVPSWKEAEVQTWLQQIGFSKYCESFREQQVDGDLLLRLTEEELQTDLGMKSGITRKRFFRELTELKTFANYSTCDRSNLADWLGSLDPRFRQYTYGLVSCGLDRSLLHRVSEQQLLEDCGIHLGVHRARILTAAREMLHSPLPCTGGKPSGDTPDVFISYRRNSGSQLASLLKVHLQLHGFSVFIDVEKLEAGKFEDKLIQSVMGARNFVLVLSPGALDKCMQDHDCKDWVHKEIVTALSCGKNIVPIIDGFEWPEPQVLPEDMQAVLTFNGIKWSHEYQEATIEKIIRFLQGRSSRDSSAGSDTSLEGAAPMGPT

[12] = P. berghei load reduction in hepatocytes – cell-based, HepG2, luciferase luminescence, HepG2 viability, primary screen (AID 624349; in the data active = parasite load remaining mostly below about 12%, no sharp cut-off; inactive = mostly above about 10%;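 note: 100% = mean of DMSO negative control wells on the same plate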); conditions: P. berghei liver stage in HepG2, luciferase luminescence, concentration not given here; parasite load remaining: stronger effect = lower value; viability: measured here: HepG2 viability without parasites
[13] = MELAS cybrid and Rieske KO viability enhancers – cell-based, MELAS cybrids, Rieske KO mouse fibroblasts, CellTiter-Glo, primary screen (AID 1508586;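 active = mean z-score across replicates of 1.96 or higher in either the MELAS or the Rieske mutant cell line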;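 note: z relative to plate mean and SD of compound and empty wells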); conditions: low glucose
[14] = compounds altering viability of human ES cells (AID 493140; call rule not given here;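 note: cells exposed to compounds for four days before counting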); conditions: human embryonic stem cell survival screen; stronger effect = higher value
[15] = measured here: epithelial PC-3E GFP cell survival
[16] = measured here: mesenchymal TEM4-18 mCherry cell survival
[17] = stronger effect = lower value, cell number ratio, induced over uninduced
[18] = measured here: relative caspase fold change +Dox/-Dox
[19] = measured here: total cells with miR-34 induction, stronger effect = lower value
[20] = measured here: total cells without miR-34 induction

With `CCOc1ccc(NC(=O)CC(C)O)cc1` (configuration not stated) the nuclear beta-catenin stimulation ([1]; at 10 µM) was -2.6% (inactive), the nuclear beta-catenin stimulation ([1]; stimulation, at 2 µM) was 0.2% and the insulin secretion stimulation [2] was 0.2% (inactive). The viability decrease [3] was -0.1% (inactive), the tube area decrease [4] was 4.3% (inactive) and the GLP1 secretion stimulation [5] was -3.3% (inactive). The inhibition of viability [6] was 1.4% (inactive), the viability decrease (inhibition) [7] was -2.6% (active) and the viability decrease (inhibition) [8] was -15.7% (inactive). For the same molecule, the red/green cell ratio (normalised) [9] was 1.16 (inactive), the normalised cell number [9, 15] was 0.83 and the normalised cell number [9, 16] was 0.96. The fold change [10, 17] was 0.956 (inactive), the fold change [10, 18] was 0.822 and the cell count [10, 19] was 9180. The cell count [10, 20] was 9600 and the remaining NAD [11] was 10 nM (inactive).
In the case of `O=C1OC(CN2CCOCC2)CN1/N=C/c1ccc([N+](=O)[O-])o1` (configuration not stated), the parasite load remaining [12] is reported as 37.8% (inactive), the viability [12] is reported as 89.8% and the nuclear beta-catenin stimulation ([1]; at 10 µM) is reported as 1.3% (inactive). The nuclear beta-catenin stimulation ([1]; stimulation, at 2 µM) was 3.6%, the insulin secretion stimulation [2] was -1.4% (inactive) and the viability decrease [3] was 31.8% (inactive). For the same molecule, the tube area decrease [4] was -4.4% (inactive), the GLP1 secretion stimulation [5] was -0.3% (inactive) and the inhibition of viability [6] was 24.6% (inactive). The viability decrease (inhibition) [7] was 22% (inactive), the viability decrease (inhibition) [8] was -32.5% (inactive) and the red/green cell ratio (normalised) [9] was 1.05 (inactive). The normalised cell number [9, 15] was 1.05, the normalised cell number [9, 16] was 1.1 and the fold change [10, 17] was 0.949 (inactive) and 0.857 (inactive). For the same molecule, the fold change [10, 18] was 0.904 and 1.34, the cell count [10, 19] was 8490 and 8240 and the cell count [10, 20] was 8940 and 9610. For the same molecule, the z-score ([13]; MELAS cybrid survival, CellTiter-Glo 48 h, stronger effect = higher value) was -1.3 (inactive), the z-score ([13]; Rieske KO mouse fibroblast survival, CellTiter-Glo 72 h) was -1.11 and the remaining NAD [11] was 10 nM (inactive).
In the case of `NC(=O)c1cc[n+](CC2=C(C(=O)[O-])N3C(=O)[C@@H](NC(=O)Cc4cccs4)[C@H]3SC2)cc1`, the survival [14] is reported as 16 (inactive), the parasite load remaining [12] is reported as 91.4% (inactive) and the viability [12] is reported as 73.4%. The nuclear beta-catenin stimulation ([1]; at 10 µM) was -2.2% (inactive), the nuclear beta-catenin stimulation ([1]; stimulation, at 2 µM) was -0.6% and the insulin secretion stimulation [2] was 11.8% (inactive). For the same molecule, the viability decrease [3] was 10.6% (inactive), the tube area decrease [4] was -7.6% (inactive) and the GLP1 secretion stimulation [5] was 0.9% (inactive). For the same molecule, the inhibition of viability [6] was -2.6% (inactive), the viability decrease (inhibition) [7] was 3.4% (inactive) and the viability decrease (inhibition) [8] was 5.4% (inactive). The red/green cell ratio (normalised) [9] was 0.75 (inactive), the normalised cell number [9, 15] was 1.26 and the normalised cell number [9, 16] was 0.94. For the same molecule, the fold change [10, 17] was 0.969 (inactive), the fold change [10, 18] was 0.479 and the cell count [10, 19] was 9810. The cell count [10, 20] was 10100 and the remaining NAD [11] was 10 nM (inactive).
With `CC(C)CCCC(C)N` (configuration not stated) the parasite load remaining [12] was 30.8% (inactive), the viability [12] was 90% and the nuclear beta-catenin stimulation ([1]; at 10 µM) was 3.1% (inactive). For the same molecule, the nuclear beta-catenin stimulation ([1]; stimulation, at 2 µM) was 2%, the insulin secretion stimulation [2] was 4.9% (inactive) and the viability decrease [3] was 2% (inactive). For the same molecule, the tube area decrease [4] was -9.7% (inactive), the GLP1 secretion stimulation [5] was 0% (inactive) and the inhibition of viability [6] was -7.6% (inactive). For the same molecule, the viability decrease (inhibition) [7] was -47.3% (active), the viability decrease (inhibition) [8] was -8.6% (active) and the red/green cell ratio (normalised) [9] was 1.15 (inactive). For the same molecule, the normalised cell number [9, 15] was 0.96, the normalised cell number [9, 16] was 1.1 and the fold change [10, 17] was 0.884 (inactive). It also gave a fold change [10, 18] of 1.92, a cell count [10, 19] of 11300 and a cell count [10, 20] of 12800. For the same molecule, the remaining NAD [11] was 10 nM (inactive).
